We go through 60 molecules from publication PMC4552634, “A New Set of Chemical Starting Points with Plasmodium falciparum Transmission-Blocking Potential for Antimalarial Drug Discovery” (PLoS ONE, 2015).

As usually defined, the % Inhibition is the drop in the measured response relative to a control, in per cent.

Out of some 13,000 compounds screened, about 3,200 (25%) showed an effect of 50% or more. This is one part of the list.

For this assay, the system named is P. falciparum stage V gametocytes. Also noted: BacTiter-Glo ATP luminescence viability of purified stage V gametocytes in 384-well plates, per cent inhibition versus DMSO. The following applies: 48 h, 5 µM; inhibitor.
Regarding `COc1ccc2ncc(Cl)c(CCN3CCC(NCc4ccc5c(n4)NC(=O)CO5)CC3)c2c1` [TCMDC-141808], the “% Inhibition” value is listed as -9.673%. The figure for `Cc1ccc2c(NN=Cc3cccc(Cl)c3)cc(C)nc2c1` [TCMDC-142064] is 91.21%. The same measure for `CN1CCC(N2CCN(Cc3ccc(-c4ccc(-c5nc6ccc(F)cc6[nH]5)s4)cc3)CC2)CC1` [TCMDC-133859]: 93.67%. The figure for `C[C@@]12C[C@@H](Nc3nc(NCCc4ccc(O)cc4)nc(N4CCNCC4)n3)C[C@@H](C1)c1cccc(Cl)c1O2` [TCMDC-134047] is -6.304%. For `Cc1cccc2[nH]c(-c3cccc(-c4ccc(NC(=O)Nc5ccc6c(c5)OCO6)cc4)c3)nc12` [TCMDC-133163], the “% Inhibition” value is -27.37%. Turning to `COc1ccc(NC(=O)Nc2cccc(-c3cccc(-c4nc5ccccc5[nH]4)c3)c2)cc1` [TCMDC-133246], the “% Inhibition” value is recorded as -3.32%. As to `Clc1ccc(Cn2nc(Br)nc2Br)c(Cl)c1` [TCMDC-125047], the “% Inhibition” value is on record as -61.09%. Turning to `O=C(Nc1ccc(I)cc1)Nc1ccc(Cn2ncc(N3CCCNCC3)c(Cl)c2=O)cc1` [TCMDC-133322], the “% Inhibition” value is -17.85%. `N#Cc1ccc(C2CCN(CC[C@H](N)Cc3ccc(Cl)s3)CC2)cc1` [TCMDC-132358]: the “% Inhibition” value is recorded as 63.71%.

On to `COc1ccc(Nc2nccc(N3CCC(NC(=O)Nc4ccc5c(c4)OCO5)C3)n2)cc1` (stereo not drawn) [TCMDC-133617], for which the “% Inhibition” value is recorded as -60.34%. The same measure for `O=C(/C=C/c1ccc(Cl)c(Cl)c1)NCCCCCN1CCC(NC(=O)c2ccc(F)cc2)CC1` [TCMDC-135840]: 0.6546%; for `CCOC(=O)c1sc(C(C)Nc2ccccc2)nc1-c1ccccc1` (stereo not drawn) [TCMDC-135642]: 18.56%. Regarding `COc1ccc(-c2cccc(NC(=O)c3cccc(C#N)c3)c2)cc1CNC(C)C` [TCMDC-132622], the “% Inhibition” value was 84.95%. The same measure for `N#Cc1ccc(CN2CCC(Oc3ccc(NC(=O)c4cccs4)cc3Cl)C2)cc1` (stereo not drawn) [TCMDC-133962]: 5.438%; for `O=C(Cc1ccc(-n2cnnn2)cc1)N(Cc1cncn1Cc1cccc(C(F)(F)F)c1)CC1CC1` [TCMDC-132461]: 5.053%. The figure for `CCN(CCCN1CCCCC1)c1cc(C)nc(Nc2cc(C(F)(F)F)ccc2C)n1` [TCMDC-132448] is 19.94%; for `CCN(CC)CCN(Cc1ccc(-c2ccc(C(F)(F)F)cc2)cc1)C(=O)Cn1c(CCc2cccc(F)c2F)cc(=O)c(C)c1C` [TCMDC-141148] it is 40.01%. Regarding `CN1CCN(c2ccnc3ccc(NC(=O)Nc4ccc5ccccc5c4)cc23)CC1` [TCMDC-139343], the “% Inhibition” value is reported as -1.403%. The figure for `COc1ccc(CCC(C)(C)NCC(O)c2cccc(C(F)(F)F)c2)cc1` (stereo not drawn) [TCMDC-131504] is -35.85%; for `COc1ccc(C=NNc2cc(C)nc3ccc(OC)cc23)c(OC)c1` [TCMDC-123955] it is 105.7%; for `O=C(/C=C/c1ccc(C(F)(F)F)cc1)N1CCC(CCN2CCC(c3c[nH]c4ccccc34)CC2)CC1` [TCMDC-139761] it is 107.6%. Consider `COc1ccc(CCn2c(=N)c(C(=O)NCc3cccnc3)cc3c(=O)n4ccccc4nc32)cc1` [TCMDC-124471], for which the “% Inhibition” value was found to be 25.4%. In the case of `Cc1cnccc1/C=C/c1cccc(OCCCN2CCc3ccc(S(C)(=O)=O)cc3CC2)c1` [TCMDC-135876], the “% Inhibition” value is given as 29.22%. The same measure for `Fc1ccc2nc(-c3cccc(-c4ccc(CN5CCN(c6ccncc6)CC5)cc4)c3)[nH]c2c1` [TCMDC-132918]: 89.6%; for `CCN(CC)/C(=N/C(=N)Nc1ccc(Cl)c(Cl)c1)NCCCCCCN/C(=N\C(=N)Nc1ccc(Cl)c(Cl)c1)N(CC)CC` [TCMDC-131808]: 116.2%; for `COc1cc(NC(=O)c2nn(CCCN3CCC4(CC3)C(=O)NCN4c3ccccc3)cc2-c2ccc(Cl)c(Cl)c2)cc(OC)c1OC` [TCMDC-141726]: -40.66%. With `O=C(Nc1ccc(-c2ccc(-c3nc4cc(C(F)(F)F)ccc4[nH]3)s2)cc1)c1c[nH]cn1` [TCMDC-136933], the “% Inhibition” value is given as 1.444%. `O=C(Nc1ccc(N2CCCN(Cc3cccc(F)c3)CC2)cc1)c1ccccc1` [TCMDC-135014]: the “% Inhibition” value is reported as -40.3%. The same measure for `CON=Cc1ccn(-c2ccc(O)c3c2C[C@H]2C[C@H]4[C@H](N(C)C)C(=O)C(C(N)=O)=C(O)[C@@]4(O)C(=O)C2=C3O)c1` [TCMDC-138646]: 4.088%; for `O=C(Nc1cc(Cl)cc(Cl)c1)c1cc(Cl)c(=O)n(Cc2cccc(Cl)c2)c1` [TCMDC-123809]: -55.71%. `Cc1cccc2[nH]c(-c3ccc(-c4ccc(CN5CCN(CC6CCCN(C)C6)CC5)cc4)cc3)nc12` (stereo not drawn) [TCMDC-133898]: the “% Inhibition” value is 93.25%. Turning to `N#Cc1ccc(CN2CCC(Oc3ccc(NC(=O)c4ccco4)cc3Cl)CC2)cc1` [TCMDC-133957], the “% Inhibition” value is 8.133%.

As to `CCCCCCC1(C)N=C(N)N=C(N)C1c1ccc(Cl)c(Cl)c1` (stereo not drawn) [TCMDC-137594], the “% Inhibition” value is 22.11%. The figure for `Cc1cc(N2CCCC2)nc(Nc2ccc(NC(=O)C(C)Oc3ccccc3)cc2)n1` (stereo not drawn) [TCMDC-124968] is 18.82%; for `COc1ccc2cc(CNCCCCCCNCc3ccc4cc(OC)ccc4c3)ccc2c1` [TCMDC-137797] it is 110.4%. In the case of `NC(=O)c1cccc(C(=O)Nc2ccc(-c3cccc(-c4nc5ccc(F)cc5[nH]4)c3)cc2)c1` [TCMDC-132196], the “% Inhibition” value stood at -0.7681%.

For the molecule `Cc1cccc(C)c1CNc1ccnc2ccccc12` [TCMDC-132169], the “% Inhibition” value is -38.56%. The same measure for `Oc1ccc2ccccc2c1C=NNc1nc(Nc2ccccc2)nc(Nc2ccccc2)n1` [TCMDC-125790]: 78.83%; for `O=C(/C=C/c1ccc(Cl)c(Cl)c1)NCCCCCN1CCCC(CNC(=O)Nc2ccc(Oc3ccccc3)cc2)C1` (stereo not drawn) [TCMDC-139522]: 54.61%.

On to `O=C(Nc1ccc(Cl)cc1)Nc1cccc(-c2ccc(-c3nc4ccc(F)cc4[nH]3)cc2)c1` [TCMDC-133183], for which the “% Inhibition” value is given as 78.47%. The figure for `Clc1ccc(Nc2nc(NCc3ccccc3)nc(N/N=C/c3ccccn3)n2)cc1` [TCMDC-138557] is 107.3%.

`COc1ccc(C2CC(c3ccccc3O)=NN2C(=O)c2ccco2)cc1OC` (stereo not drawn) [TCMDC-125347]: the “% Inhibition” value amounted to -56.68%. As to `CC(=O)Oc1cc(C)ccc1C1CCN(CCCCNC(=O)c2ccc(-c3ccc(C(F)(F)F)cc3)cc2)CC1` [TCMDC-138626], the “% Inhibition” value is reported as 28.6%. The same measure for `O=C(NCCCN1CCN(c2cccc(Cl)c2)CC1)c1ccc(-c2nc3cc(Cl)c(Cl)cc3[nH]2)c(F)c1` [TCMDC-140084]: -21.33%; for `Cc1cccc2nc(-c3cccc(-c4cccc(NC(=O)Cc5ccc[n+]([O-])c5)c4)c3)[nH]c12` [TCMDC-136992]: 24.81%; for `CC(Cc1ccc(Oc2ccc(Cl)cc2)cc1)NCC(O)c1cccc(Cl)c1` (stereo not drawn) [TCMDC-131511]: 4.056%.

Regarding `Cc1cccc2[nH]c(-c3ccc(-c4cccc(NC(=O)Nc5ccsc5)c4)cc3)nc12` [TCMDC-133217], the “% Inhibition” value is on record as -11.37%. The same measure for `O=C(CSc1nccn1C1CCCCC1)Nc1cc(C(F)(F)F)ccc1Cl` [TCMDC-124949]: 15.12%. The figure for `COc1ccc(-c2ccc(NC(=O)c3cccc(C#N)c3)cc2)cc1CN1CCCC(C(N)=O)C1` (stereo not drawn) [TCMDC-132533] is 78.38%. `CCOC(=O)CCc1cc(F)c(F)c(OC[C@H](O)CNC(C)(C)C(O)c2ccc3ccccc3c2)c1` (stereo partly drawn) [TCMDC-141731]: the “% Inhibition” value was determined as -25.49%. Regarding `COc1ccc(-c2cccc(NC(=O)c3cccc(Cl)c3)c2)cc1CN1CCN(C)CC1` [TCMDC-132617], the “% Inhibition” value worked out at 28.66%. The same measure for `O=C(CSc1n[nH]c(=O)n1Cc1ccccc1)Nc1ccccc1-c1ccccc1` [TCMDC-123557]: 0.01985%; for `COc1ccc(C2CCN(CCCCNC(=O)c3ccc(NC(=O)c4ccc(Cl)cc4)cc3)C2)c(OC)c1` (stereo not drawn) [TCMDC-138281]: 10.37%. The same measure for `CC1CCCC(NCc2c(O)ccc3ccccc23)C1` (stereo not drawn) [TCMDC-137601]: 28.2%; for `O=C(NC1CCN(Cc2ccccc2)CC1)c1cccc(Nc2nc(-c3ccccc3)cs2)c1` [TCMDC-136774]: 0.9462%; for `Oc1ccc(CCNCc2ccc(OCc3ccccc3)c(OCc3ccccc3)c2)cc1` [TCMDC-131868]: 6.388%. The same measure for `CN1CCC(COC(=O)C(O)(c2ccccc2)c2ccccc2)C1` (stereo not drawn) [TCMDC-131375]: 2.294%; for `c1ccc(CN2CCC(Nc3ccc(-c4cn[nH]c4-c4ccccn4)nc3)CC2)cc1` [TCMDC-138750]: 73.03%; for `O=C(NC1CCCCC1)N(Cc1cccc(-c2ccc(CNC3CCCC3)cc2)c1)C1CCN(Cc2ccccc2)CC1` [TCMDC-140631]: 106.7%. With `Oc1c(Cl)cc(Nc2nccc(Nc3ccc(Oc4ccccc4)cc3)n2)cc1Cl` [TCMDC-138588], the “% Inhibition” value is -66%.
